Laboratory results published in PubChem BioAssay (EPA / NIEHS).
Calls of active or inactive are those of the source. The calls were made as follows: active = hit-call score of the fitted dose curve at least 0.9, where 1 is the maximum; inactive = score below 0.9.

read-out: Heat shock 70 kDa protein 1 (HSPA1A), gene 3303; experiment: LTEA_HepaRG_HSPA1A: Life Technologies and Expression Analysis (LTEA) Assay for Heat shock 70 kDa protein 1 (HSPA1A) using HepaRG (AID 2283502); details: mRNA level, 48 h; actives raise or lower the signal
Outline: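 Readout is HSPA1A transcript level by microfluidic qRT-PCR, normalized to three housekeeping genes and analysed for gain or loss of signal relative to 0.5% DMSO. Human HepaRG cultures received test chemicals for 48 h at up to 100 uM.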

Sequence of Hypoxia-inducible factor 1-alpha (Homo sapiens) (Q16665 whole entry, looked up): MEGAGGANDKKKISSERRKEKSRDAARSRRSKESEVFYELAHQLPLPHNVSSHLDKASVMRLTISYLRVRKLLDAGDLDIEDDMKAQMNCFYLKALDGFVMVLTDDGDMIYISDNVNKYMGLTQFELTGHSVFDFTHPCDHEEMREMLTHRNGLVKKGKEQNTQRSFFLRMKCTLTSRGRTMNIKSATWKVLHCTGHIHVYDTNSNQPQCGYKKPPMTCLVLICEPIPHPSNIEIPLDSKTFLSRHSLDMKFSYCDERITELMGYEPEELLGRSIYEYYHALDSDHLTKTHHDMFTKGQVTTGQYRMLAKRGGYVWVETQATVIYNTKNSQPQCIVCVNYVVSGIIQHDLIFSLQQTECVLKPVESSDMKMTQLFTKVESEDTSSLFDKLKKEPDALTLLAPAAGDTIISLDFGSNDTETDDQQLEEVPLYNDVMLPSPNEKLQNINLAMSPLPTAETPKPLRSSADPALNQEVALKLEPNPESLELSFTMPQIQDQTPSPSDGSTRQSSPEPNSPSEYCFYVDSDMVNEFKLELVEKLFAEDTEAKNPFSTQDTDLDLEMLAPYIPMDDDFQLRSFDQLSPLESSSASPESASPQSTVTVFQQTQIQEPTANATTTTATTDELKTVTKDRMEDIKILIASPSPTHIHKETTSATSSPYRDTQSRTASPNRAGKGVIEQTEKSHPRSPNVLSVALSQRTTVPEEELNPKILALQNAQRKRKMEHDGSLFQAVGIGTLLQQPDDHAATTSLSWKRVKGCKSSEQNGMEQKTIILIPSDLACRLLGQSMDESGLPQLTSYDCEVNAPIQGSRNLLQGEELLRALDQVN

outcome, inactive:
CSc1ccc(Oc2ccc(S(N)(=O)=O)cc2CN(C)C)cc1C
CCCCOC(=O)CCCCC(=O)OCCCC
COc1ccc(C(=O)Nc2nc3ccccc3c(NCc3ccccc3)c2C#N)cc1
CN(C)C(=O)NC1(c2ccccc2)CCN(CC[C@@]2(c3ccc(F)c(F)c3)CN(C(=O)c3ccccc3)CCO2)CC1
Cc1cc(Cc2ccc(N)c(C)c2)ccc1N
Cc1cc(SC2=C(O)C[C@@](CCc3ccc(N)cc3)(C(C)C)OC2=O)c(C(C)(C)C)cc1CO
CCCCCCC(C=O)=Cc1ccccc1
O=C1O[C@H]([C@H](O)CO)C(O)=C1O
CCC(C)N(C)C(=O)c1cc2ccccc2c(-c2ccccc2Cl)n1 (stereo not drawn)
OCC(O)CO
CCCCc1nc2cccnc2n1Cc1ccc(-c2ccccc2-c2nnn[nH]2)cc1
O=C(O)CC(O)(CC(=O)O)C(=O)O
O=Cc1ccccc1C=O
CC1(C)C(=O)NC(=O)N1CO
CCCC[C@H]1CN(CC2CCOCC2)C(=O)OC12CCN(C1(C)CCN(C(=O)c3c(C)ncnc3C)CC1)CC2
C#CC(O)C(CC)CCCC (stereo not drawn)
Cc1ccc(C(C)(C)C)c(O)c1

read-out: Hypoxia-inducible factor 1-alpha (Homo sapiens) (UniProt Q16665); experiment: LTEA_HepaRG_HIF1A: Life Technologies and Expression Analysis (LTEA) Assay for Hypoxia-inducible factor 1 (HIF1A) Trancription factor using HepaRG (AID 2283503); details: mRNA level, 48 h; actives raise or lower the signal
Outline: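 Differentiated HepaRG cells in serum-free induction medium exposed 48 h, in duplicate, to 8-point half-log series from 100 uM in 0.5% DMSO. HIF1A mRNA measured by TaqMan qRT-PCR, normalized to ACTB/GAPDH/POLR2A, fitted bidirectionally versus DMSO.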

outcome, inactive:
COC(=O)CCCC(=O)OC
O=C(O)CN(CC(=O)O)CC(=O)O
CC(C)c1cccc(C(C)C)c1NC(=O)NS(=O)(=O)c1cc(C(C)(C)O)co1
NC=O
CC(=O)S[C@H](C(=O)N[C@H]1Cc2ccccc2[C@H]2CCC[C@@H](C(=O)O)N2C1=O)C(C)C
CC(=O)CC(c1ccccc1)c1c(O)c2ccccc2oc1=O (stereo not drawn)
NCCOCCOCCN
O=C(O)c1[nH]n(-c2ccc(S(=O)(=O)O)cc2)c(=O)c1N=Nc1ccc(S(=O)(=O)O)cc1
CCc1cc(C2=C(C(=O)O)N(c3ccccc3C(F)(F)F)S(=O)(=O)c3ccccc32)cc2c1OCO2
CCCCCCCCCC[N+](C)(C)[O-]
CSc1ccc(Oc2ccc(S(N)(=O)=O)cc2CN(C)C)cc1C
CCCCOC(=O)CCCCC(=O)OCCCC
COc1ccc(C(=O)Nc2nc3ccccc3c(NCc3ccccc3)c2C#N)cc1
CN(C)C(=O)NC1(c2ccccc2)CCN(CC[C@@]2(c3ccc(F)c(F)c3)CN(C(=O)c3ccccc3)CCO2)CC1
Cc1cc(Cc2ccc(N)c(C)c2)ccc1N
Cc1cc(SC2=C(O)C[C@@](CCc3ccc(N)cc3)(C(C)C)OC2=O)c(C(C)(C)C)cc1CO
CCCCCCC(C=O)=Cc1ccccc1
O=C1O[C@H]([C@H](O)CO)C(O)=C1O
OCC(O)CO
CCCCc1nc2cccnc2n1Cc1ccc(-c2ccccc2-c2nnn[nH]2)cc1
O=C(O)CC(O)(CC(=O)O)C(=O)O
O=Cc1ccccc1C=O
CC1(C)C(=O)NC(=O)N1CO
CCCC[C@H]1CN(CC2CCOCC2)C(=O)OC12CCN(C1(C)CCN(C(=O)c3c(C)ncnc3C)CC1)CC2
C#CC(O)C(CC)CCCC (stereo not drawn)
Cc1ccc(C(C)(C)C)c(O)c1
